# Source: PubChem BioAssay (NCI)
# The panel holds about 83,000 compounds, 20% with a hit somewhere; the sample as a whole holds those more often.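 The endpoint reported here, percent growth, reads 100 for growth as untreated, 0 for no net growth and -100 for all cells dead.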 Values without a mark were called inactive. The source made the active and inactive calls. The calls were made as follows: active = growth percent below 10; inactive = the rest.
# Assays:
# Assay in all cases: NCI-60 one-dose screen, 48 h (100 = growth as untreated, 0 = no growth, -100 = all killed)
# NCI-H226 lung = settings: 10 µM
# NCI-H322M lung = settings: 10 µM
# HOP-62 NSCLC = settings: 10 µM
# NCI-H522 lung = settings: 10 µM
# A549/ATCC NSCLC = settings: 10 µM
# COLO 205 colon = settings: 10 µM
# DU-145 prostate = settings: 10 µM
# K-562 leukemia = settings: 10 µM
# SF-539 CNS = settings: 10 µM
# M14 melanoma = settings: 10 µM
# HCT-15 colon = settings: 10 µM
# HT29 colon = settings: 10 µM
# SNB-75 CNS = settings: 10 µM
# U251 CNS = settings: 10 µM
# PC-3 prostate = settings: 10 µM
# LOX IMVI melanoma = settings: 10 µM
# MOLT-4 leukemia = settings: 10 µM
# RPMI-8226 leukemia = settings: 10 µM
# SK-OV-3 ovarian = settings: 10 µM
# MDA-MB-468 breast = settings: 10 µM unless noted
SMILES,growth (NCI-H226 lung) [%],growth (NCI-H322M lung) [%],growth (HOP-62 NSCLC),growth (NCI-H522 lung),growth (A549/ATCC NSCLC),growth (COLO 205 colon) [%],growth (DU-145 prostate) [%],growth (K-562 leukemia) [%],growth (SF-539 CNS),growth (M14 melanoma),growth (HCT-15 colon) [%],growth (HT29 colon),growth (SNB-75 CNS),growth (U251 CNS),growth (PC-3 prostate),growth (LOX IMVI melanoma),growth (MOLT-4 leukemia),growth (RPMI-8226 leukemia),growth (SK-OV-3 ovarian),growth (MDA-MB-468 breast)
COc1ccc(Cn2cc(C#N)c(N)c2C(C)=O)c(OC)c1,102,103,105%,104%,103%,125,107,103,96.2%,99.8%,102,117%,111%,105%,97.6%,99.6%,105%,105%,99.8%,99.5%
O=C(CN1CCN(c2ncnc3c2cnn3-c2ccccc2)CC1)Nc1ccc(Cl)cc1,67.5,78.9,85.7%,-83.1% (active),67%,56.7,57.5,42.4,76.1%,59.4%,45,63.4%,69.7%,66.7%,38.8%,39.9%,7.06% (active),44.4%,79.2%,42.5%
COc1cccc(C(=O)CSc2nc(-c3ccc(OCc4ccccc4)c(OC)c3)c(C#N)c(=O)[nH]2)c1,86.6,88.3,92.2%,78.9%,98.5%,115,107,90.6,94.2%,99.5%,92.8,116%,87.7%,79.2%,103%,85.7%,102%,102%,94.5%,88.4%
Cc1cc(N=C2NC(=O)S/C2=C\c2ccc(F)cc2)n[nH]1,17.1,32.3,26.7%,-8.95% (active),18.9%,19.2,30,15.4,4.62% (active),-30.7% (active),13.9,6.68% (active),2.65% (active),5.06% (active),6.14% (active),-59.8% (active),10.5%,-14.7% (active),44.3%,-5.57% (active)
COc1ccc(Cc2nn(CC(=O)N/N=C/c3ccc([N+](=O)[O-])cc3)c(=O)c3c(C)noc23)cc1,70.6,78.6,39.6%,76.1%,22.5%,82.9,88.4,88.4,34%,70.1%,83.7,96.2%,99.8%,24.4%,69.8%,26.4%,90.2%,81.5%,103%,53.1%
CC1(C)CC[C@]2(C(=O)O)CC[C@]3(C)C(=CCC4[C@@]5(C)C[C@@H](O)[C@@H]6OC(c7cccc(F)c7)OC[C@@]6(C)C5CC[C@]43C)C2C1 (stereo not given in full),39.9,34.2,49.5%,8.76% (active),19.8%,15.2,36.7,21.1,70.2%,46%,23,28.1%,81.6%,11.6%,32.1%,27.6%,18.5%,21.1%,82.7%,23.5%
COc1ccc(Cc2nn(CC(=O)N/N=C/c3ccc(Br)cc3)c(=O)c3c(C)noc23)cc1,55.3,62.6,2.75% (active),29.2%,6.92% (active),52.2,55.4,51.8,13%,57.6%,63.8,63.4%,-30.1% (active),-27.7% (active),43.9%,25.9%,63.2%,55.4%,-30% (active),26.4%
